In PubChem BioAssay (NCATS):
Results filed as inconclusive are left out. The source made the active and inactive calls. Calls follow the shape of the dose curve; as a rule, active = well fitted curve in the direction sought with a large enough effect; inconclusive = small, poorly fitted or top-dose-only effect, or another doubt; inactive = no such curve, though single readings can be large; an effect the other way counts as inactive or inconclusive.

Legend:
[1] = Quantitative High-Throughput drug screen in 47 multiple myeloma cell lines against the NCATS MIPE library collection: NCIH929_DSMZ cell viability assay (AID 1918978); also: nearly all actives have a fitted effect of over 35% in size
How it was run: (§1)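 Cells were exposed to library compounds for 48 hours, after which ATP was measured by CellTiter-Glo. Signal was taken as median relative luminescence units.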

[2] = Quantitative High-Throughput drug screen in 47 multiple myeloma cell lines against the NCATS MIPE library collection: OCIMY1_PLB cell viability assay (AID 1918979); also: nearly all actives have a fitted effect of over 35% in size;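 as to viability: 100% = DMSO-only wells and 0% = cell-free media-only wells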
How it was run: as §1

[3] = Quantitative High-Throughput drug screen in 47 multiple myeloma cell lines against the NCATS MIPE library collection: MM1R_ATCC cell viability assay (AID 1918981); also: nearly all actives have a fitted effect of over 35% in size
How it was run: as §1

[4] = Quantitative High-Throughput drug screen in 47 multiple myeloma cell lines against the NCATS MIPE library collection: L363_DSMZ cell viability assay (AID 1918984); also: nearly all actives have a fitted effect of over 40% in size
How it was run: as §1

[5] = Quantitative High-Throughput drug screen in 47 multiple myeloma cell lines against the NCATS MIPE library collection: OCIMY7_PLB cell viability assay (AID 1918987); details: OCI-MY7 myeloma viability, CellTiter-Glo ATP, 48 h; viability (% of DMSO): at 45.8 µM (top of the series); also: nearly all actives have a fitted effect of over 65% in size
How it was run: as §1

[6] = Quantitative High-Throughput drug screen in 47 multiple myeloma cell lines against the NCATS MIPE library collection: OCIMY5_PLB cell viability assay (AID 1918988); also: nearly all actives have a fitted effect of over 65% in size
How it was run: as §1

[7] = Quantitative High-Throughput drug screen in 47 multiple myeloma cell lines against the NCATS MIPE library collection: OPM1_PLB cell viability assay (AID 1918989); also: nearly all actives have a fitted effect of over 40% in size
How it was run: as §1

[8] = Quantitative High-Throughput drug screen in 47 multiple myeloma cell lines against the NCATS MIPE library collection: SKMM1_PLB cell viability assay (AID 1919863); details: SKMM1 myeloma viability, CellTiter-Glo ATP, 48 h; viability: stronger effect = lower value; also: nearly all actives have a fitted effect of over 35% in size
How it was run: as §1

[9] = Quantitative High-Throughput drug screen in 47 multiple myeloma cell lines against the NCATS MIPE library collection: U266_ATCC cell viability assay (AID 1919864); also: nearly all actives have a fitted effect of over 35% in size;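 as to viability (% of DMSO control): 0% = media-only wells without cells and 100% = DMSO-only wells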
How it was run: as §1

[10] = Quantitative High-Throughput drug screen in 47 multiple myeloma cell lines against the NCATS MIPE library collection: XG1_PLB cell viability assay (AID 1919866); also: nearly all actives have a fitted effect of over 35% in size
How it was run: as §1

[11] = Quantitative High-Throughput drug screen in 47 multiple myeloma cell lines against the NCATS MIPE library collection: UTMC2_PLB cell viability assay (AID 1919868); details: CellTiter-Glo ATP luminescence, 48 h; viability (% of DMSO control): at 45.8 µM (top of the series); also: nearly all actives have a fitted effect of over 55% in size;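 as to viability (% of DMSO control): 100% = DMSO-only wells and 0% = media-only wells without cells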
How it was run: as §1

[12] = Quantitative High-Throughput drug screen in 47 multiple myeloma cell lines against the NCATS MIPE library collection: PE2_PLB cell viability assay (AID 1919869); also: nearly all actives have a fitted effect of over 35% in size
How it was run: as §1

[13] = Quantitative High-Throughput drug screen in 47 multiple myeloma cell lines against the NCATS MIPE library collection: RPMI8226_ATCC cell viability assay (AID 1919871); also: nearly all actives have a fitted effect of over 30% in size
How it was run: as §1

[14] = Quantitative High-Throughput drug screen in 47 multiple myeloma cell lines against the NCATS MIPE library collection: LP1_DSMZ cell viability assay (AID 1918982); also: nearly all actives have a fitted effect of over 35% in size
How it was run: as §1

[15] = Quantitative High-Throughput drug screen in 47 multiple myeloma cell lines against the NCATS MIPE library collection: KMS34_JCRB cell viability assay (AID 1918985); also: nearly all actives have a fitted effect of over 40% in size
How it was run: as §1

[16] = Quantitative High-Throughput drug screen in 47 multiple myeloma cell lines against the NCATS MIPE library collection: XG6_PLB cell viability assay (AID 1919865); also: nearly all actives have a fitted effect of over 40% in size
How it was run: as §1

[17] = Quantitative High-Throughput drug screen in 47 multiple myeloma cell lines against the NCATS MIPE library collection: VP6_DJ cell viability assay (AID 1919867); also: nearly all actives have a fitted effect of over 40% in size;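 as to viability (% of DMSO): 100% = DMSO-only wells and 0% = wells with media alone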
How it was run: as §1

[18] = Quantitative High-Throughput drug screen in 47 multiple myeloma cell lines against the NCATS MIPE library collection: PCM6_Riken cell viability assay (AID 1919870); also: nearly all actives have a fitted effect of over 30% in size
How it was run: as §1

[19] = Quantitative High-Throughput drug screen in 47 multiple myeloma cell lines against the NCATS MIPE library collection: KMS28PE_JCRB cell viability assay (AID 1918983); also: nearly all actives have a fitted effect of over 35% in size
How it was run: as §1

[20] = Quantitative High-Throughput drug screen in 47 multiple myeloma cell lines against the NCATS MIPE library collection: MM1S_ATCC cell viability assay (AID 1918980); also: nearly all actives have a fitted effect of over 45% in size
How it was run: as §1
Potency is read from the fitted curve at half-maximal effect.

CO[C@H]1C=CO[C@@]2(C)Oc3c(C)c(O)c4c(O)c(c5c(c4c3C2=O)NC2(CCN(CC(C)C)CC2)N=5)=NC(=O)C(C)=CC=C[C@H](C)[C@H](O)[C@@H](C)[C@@H](O)[C@@H](C)[C@H](OC(C)=O)[C@H]1C
active: Potency [3] 10.5 µM | Potency [5] 4.18 µM | Potency [6] 23.5 µM | Potency [10] 20.9 µM | Potency [13] 16.6 µM
inactive: Potency [1] | Potency [2] | Potency [4] | Potency [7] | viability [8] 99.2% | Potency [9] | Potency [11] | Potency [12]

CC(=NNC(=S)N1CCC1)c1ccccn1
active: Potency [2] 0.0074 µM | Potency [7] 0.0037 µM | Potency [8] 0.0059 µM | Potency [13] 0.0042 µM
inactive: Potency [1] | Potency [5] | Potency [11] | Potency [12]

O=C(CCc1ccc(O)cc1)c1c(O)cc(O)cc1O[C@@H]1O[C@H](CO)[C@H](O)[C@H](O)[C@H]1O
inactive: Potency [1] | Potency [2] | Potency [3] | Potency [14] | Potency [4] | Potency [6] | viability [8] 101% | Potency [9] | Potency [10] | Potency [12]

Cc1ccc(C(C)(O)c2nc3ccccc3s2)c(C)c1 (stereo not drawn)
inactive: Potency [1] | Potency [2] | Potency [14] | Potency [4] | Potency [15] | viability [8] 94% | Potency [16] | Potency [10] | Potency [17] | Potency [12] | Potency [18] | Potency [13]

CC(C)(C)COc1ccc(-n2cc(C(=O)O)cn2)cc1C#N
inactive: Potency [1] | Potency [2] | Potency [3] | Potency [14] | Potency [19] | Potency [4] | viability [8] 120% | Potency [9] | Potency [16] | Potency [10] | Potency [11] | Potency [18]

CNC(=O)c1ccc2cc(C3(O)CCn4cncc43)ccc2c1 (stereo not drawn)
inactive: Potency [1] | Potency [2] | Potency [3] | Potency [14] | Potency [19] | Potency [7] | Potency [10] | Potency [17] | Potency [12] | Potency [18] | Potency [13]

O=c1cc(-c2ccccc2)oc2cc(O)cc(O)c12
inactive: Potency [1] | Potency [2] | Potency [3] | Potency [15] | Potency [7] | viability [8] 139% | Potency [9]
active: Potency [4] 16.6 µM | Potency [18] 20.9 µM

COc1ccc(-c2coc3cc(O)cc(O)c3c2=O)cc1
inactive: Potency [1] | Potency [2] | Potency [3] | Potency [14] | Potency [19] | Potency [15] | Potency [5] | Potency [10] | Potency [17] | Potency [18]

Cc1[nH]c(C=C2C(=O)Nc3ccc(S(=O)(=O)Cc4c(Cl)cccc4Cl)cc32)c(C)c1C(=O)N1CCC[C@H]1CN1CCCC1
active: Potency [1] 8.33 µM | Potency [2] 26.4 µM | Potency [3] 20.9 µM | Potency [19] 20.9 µM | Potency [4] 2.35 µM | Potency [15] 20.9 µM | Potency [5] 10.5 µM | Potency [6] 14.8 µM | Potency [7] 8.33 µM | Potency [8] 20.9 µM | Potency [9] 23.5 µM | Potency [16] 8.33 µM | Potency [10] 5.26 µM | Potency [17] 8.33 µM | Potency [11] 20.9 µM | Potency [12] 20.9 µM | Potency [18] 7.43 µM | Potency [13] 20.9 µM

NS(=O)(=O)c1ccc(NC2=CC(=O)c3ccccc3C2=O)cc1
inactive: Potency [2] | Potency [19]
active: Potency [1] 26.4 µM | Potency [14] 2.35 µM | Potency [4] 1.66 µM | Potency [5] 2.09 µM | Potency [6] 4.69 µM | Potency [7] 6.62 µM | Potency [8] 4.69 µM | Potency [12] 14.8 µM

Cc1c[nH]c(C=C2C(=O)Nc3ccccc32)c1CCC(=O)O
inactive: Potency [1] | Potency [2] | Potency [4] | Potency [9] | Potency [16] | Potency [13]
active: Potency [19] 23.5 µM | Potency [6] 20.9 µM | Potency [7] 0.833 µM | Potency [18] 20.9 µM

C[C@]12CC[C@@H]3c4ccc(O)cc4CC[C@H]3[C@H]1C[C@@H](O)[C@H]2O
inactive: Potency [1] | Potency [2] | Potency [3] | Potency [14] | Potency [15] | Potency [7] | Potency [10] | Potency [11]
active: Potency [6] 3.32 µM | Potency [9] 18.7 µM | Potency [16] 5.9 µM

Cc1ccccc1C(C(=O)NC1CCCCC1)N(C(=O)Cn1ccnc1C)c1cccc(F)c1 (stereo not drawn)
active: Potency [14] 13.2 µM | Potency [6] 23.5 µM | Potency [8] 0.469 µM | Potency [9] 5.26 µM
inactive: Potency [1] | Potency [2] | Potency [7] | Potency [16] | Potency [10] | Potency [12]

CC(C)(C)C(=O)Oc1ccc2c(c1)nc(NC(=O)c1cccc([N+](=O)[O-])c1)n2CCCO
active: Potency [20] 23.5 µM | Potency [6] 18.7 µM
inactive: Potency [1] | Potency [2] | Potency [7] | Potency [16] | Potency [10] | Potency [12] | Potency [18]
